Test results reported in PubChem BioAssay AID504467 (National Center for Advancing Translational Sciences (NCATS), 2011).
Out of some 330,000 compounds screened, about 7,700 (2.3%) were called active. Another 26% or so got no clear call; they are omitted. The sample holds actives, similar compounds and a random draw of the others, so the mix is not that of the screen. A number with no mark means an inactive call. Calls come from the whole dose curve; as a rule, active = well fitted inhibition curve with a large enough effect; inconclusive = small, poorly fitted or top-dose-only effect, or effect the other way; inactive = flat fitted curve, though single readings scatter.

Test: qHTS screen for small molecules that inhibit ELG1-dependent DNA repair in human embryonic kidney (HEK293T) cells expressing luciferase-tagged ELG1; note: nearly all actives have a fitted effect of over 55% in size
Conditions: HEK293T ELG1-luciferase reporter, luminescence, 16 h, DNA damage induced by 5-fluorouridine; series mostly up to 46.1 µM; activity change, negative = inhibition: at the top concentration
Method in brief: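 5-Fluorouridine DNA damage + compound/DMSO, 2,000 cells/well, 16 h, 37 °C/5% CO2. ONE-Glo, 30 min RT, luminescence. Readout = decrease in reporter signal.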
% is set by controls: 0 for no effect and ±100 for the full control effect; potency is the fitted concentration of half-maximal effect.

SMILES | activity change, negative = inhibition | Potency
CN(C)CCn1c2c(c(SCC(=O)NCc3ccccc3)nc1=O)CCC2 | 13.9% | 
CCOC(=O)c1c(-c2ccc(-c3ccccc3)cc2)csc1NC(=O)CCC(=O)O | -0.959% | 
COc1cccc(/C=C2\Sc3ccc(C(=O)NCC4CCCO4)cc3N(C)C2=O)c1 (configuration not stated) |  | 20.6 µM (active)
CC[C@]12c3[nH]c4cc(CCC(=O)N(C)C)ccc4c3CCN1C(=O)[C@@H](CC(=O)NCCCn1ccnc1)C[C@@H]2C(=O)N1CCN(C(=O)C2CC2)CC1 | 20.4% | 
COc1ccc(NC(=O)COC(=O)Cn2c(C)nc3ccccc32)cc1OC | 9.39% | 
COc1ccc(NC(C)=O)cc1NC(=O)CN1CCN(c2ccccn2)CC1 | 9.16% | 
Cc1cc(Br)ccc1NC(=O)c1cnc(N2CCN(c3ccccn3)CC2)c2ccccc12 |  | 11.6 µM (active)
COc1ccccc1C(CNC(=O)c1cccc(S(=O)(=O)Nc2ccc(F)cc2)c1)N(C)C (configuration not stated) | -1.22% | 
CCN1CCN(Cc2nc3c(c(=O)n(C)c(=O)n3C)n2CC(=O)c2ccccc2)CC1 | 14.6% | 
CN(C(=O)Cn1nnc(-c2ccc(F)cc2)n1)C1CCS(=O)(=O)C1 (configuration not stated) | -4.84% | 
COc1ccc(C(=O)c2c3ccc([N+](=O)[O-])cc3[n+]([O-])n2CCCN)cc1 | -19.9% | 
COc1ccc(N(C(=O)c2snc(C(N)=O)c2N)C(C(=O)NC2CCCC2)c2ccc(C)o2)c(OC)c1 (configuration not stated) | -8.34% | 
CN(CC(=O)Nc1ccc(F)c(F)c1F)C(=O)Cn1cnc2c1c(=O)n(C)c(=O)n2C | 13% | 
O=c1ccc(S(=O)(=O)N2CCCC2)cn1Cc1nc(-c2ccccc2)no1 | -15.5% | 
CCOC(=O)[C@@H]1[C@H]2COc3ccc(Br)cc3[C@H]2N2C(=O)N(c3ccc(C)cc3)C(=O)[C@@]12C | -1.2% | 
CCCS(=O)(=O)N1CCCC(C(=O)N2CCN(c3ccccc3)CC2)C1 (configuration not stated) | 1.94% | 
COc1ccc(S(=O)(=O)NCC(=O)NC2CC2)cc1OC | 3.84% | 
Cc1onc(-c2ccccc2)c1C(=O)N=C(N)c1ccc(Cl)cc1 | 10.9% | 
COc1cc(-c2nc(S(=O)(=O)c3ccc(Cl)cc3)c(N(C)C)o2)cc(OC)c1OC |  | 8.2 µM (active)
FC(F)(F)c1nc(-c2ccccc2)ncc1-c1nnnn1-c1ccccc1 |  | 20.6 µM (active)
Cc1cc(NC(=O)CSc2nnc(-c3ccco3)n2N)no1 | 14.5% | 
C=CCn1c(SCc2nnc(-c3ccccc3)o2)nnc1C(O)c1ccccc1 (configuration not stated) | -0.318% | 
CCN(CC(=O)Nc1cc(Cl)ccc1C)C(=O)CSCc1ccccc1 | 0.543% | 
CC(=O)Nc1ccc(Nc2c3ccccc3nc3ccccc23)cc1 | -3.14% | 
CCOc1ccccc1NC(=O)CCS(=O)(=O)c1cccc2nsnc12 | -1.26% | 
Cc1cccc(N2C(=O)N3[C@H](c4ccc(F)cc4)[C@@H]4C(=O)N(C5CCCCC5)C(=O)[C@@H]4[C@]3(Cc3ccccc3)C2=O)c1 | -2.6% | 

SMILES | activity change, negative = inhibition | Potency
CSc1nc(-c2ccccc2)nc(C(Cl)Cl)n1 |  | 20.6 µM (active)
Clc1cccc(-c2nc3nc4ccccc4nc3n2Cc2ccco2)c1 | -13.2% | 
COc1cc(SC)ccc1C(=O)N(Cc1ccccc1)c1ccccc1 | -10.4% | 
CCN(CC)C(=O)c1sc(NC(=O)c2ccco2)c(C#N)c1C | 3.83% | 
CCc1ccc(NC(=O)CSc2nc3ccccc3c(=O)n2CCN2CCOCC2)cc1 |  | 23.1 µM (active)
COc1ccc(-c2cc(C(=O)N(C)Cc3ccccc3)c3ccccc3n2)cc1 |  | 23.1 µM (active)
O=C(CCC(=O)c1cccs1)NCc1ccccc1 | 5.13% | 
O=C(Nc1ccncc1)c1c(F)cccc1F |  | 6.51 µM (active)
COc1ccc(CNC(=O)C(C)n2nc(C)c3c(C)n(-c4ccccc4)nc3c2=O)c(OC)c1 (configuration not stated) | -14.9% | 
CC(C)(C)OC(=O)C[C@@H]1C/C=C\C[C@@H](CC(=O)N[C@H](CO)Cc2ccccc2)C(=O)NCCOC1=O | 0.537% | 
COCCNc1cc(-c2ccccc2)nc2cc(-c3cccc(F)c3)nn12 |  | 18.3 µM (active)
CC1(C)Cc2c(sc(NC(=O)C(=O)NCC3CCCO3)c2C(=O)O)CO1 (configuration not stated) | 24.4% | 
Cc1ccc(OCCNC(=O)CN2C(=O)NC3(CCCC3)C2=O)cc1 | 1.29% | 
CCC(CO)Oc1cc(NC(=O)c2ccc(Cl)cc2)c2ncn(C(C)C)c2c1 (configuration not stated) | 0% | 
COc1ccc2c(c1OC)C(=O)OC2c1c(O)nc(SC)n(-c2ccccc2)c1=O (configuration not stated) | -5.33% | 
CN1CCN(c2nc(Nc3ccc(O)cc3)nc3ccccc23)CC1 | 17.4% | 
CCCCN(C(=O)c1ccc2ccccc2c1)c1c(N)n(CCCC)c(=O)[nH]c1=O | 0% | 
Cc1nn(CC(=O)N2CCCCC2)c(=O)c2nn(-c3ccccc3)c(C)c12 | -1% | 
O=C(NNc1c2ccccc2nc2ccccc12)c1cc2ccccc2cc1O |  | 13 µM (active)
COc1ccc(C2=NN(C(=O)CSc3nc(=O)n4ccc(C)cc4n3)C(c3ccc(C)cc3)C2)cc1 (configuration not stated) | -11.2% | 
CN(C)c1ccc(Nc2c3c4c(cccc4n(C)c2=O)C(=O)c2ccccc2-3)cc1 |  | 7.31 µM (active)
CCOC(=O)N1CCN(Cc2nnc(-c3ccccc3Cl)o2)CC1 | 8.04% | 
CCOc1ccc(C(=O)NCC(=O)N2CCN(c3ccc(C(F)(F)F)cn3)CC2)cc1 | 14.2% | 
CS(=O)(=O)c1ccc(Cl)c(NC(=O)COC(=O)c2cccc(S(=O)(=O)N3CCCC3)c2)c1 | -2.83% | 
COc1ccc(N2CCN(C(=O)c3ccccc3NC(=O)C3=C(C)OCCS3)CC2)cc1 | 5.9% | 
CCN(CC)c1ccc(NC(=O)CN2C(=O)NC3(CCc4ccccc43)C2=O)cc1 (configuration not stated) | 5.28% | 
